This is part of a sample that, as a whole, favours compounds with a hit. Of some 83,000 tested, about 20% had one in any assay.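 Negative percent growth values reflect cell death: -40 means 40% of the cells present at the start died, and -100 means all died.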 The source made the active and inactive calls.
Test system: MDA-MB-468 breast
Test: NCI-60 one-dose screen, 48 h (100 = growth as untreated, 0 = no growth, -100 = all killed)
Details: 10 µM unless noted
Method: Growth inhibition of the MDA-MB-468 human Breast tumor cell line is measured as a screen for anti-cancer activity. Cells are grown in 96 well plates and exposed to the test compound for 48 hours. Compounds are tested at a single concentration, which is 10^-5 M for most compounds. The reported endpoint is percent growth (GI% or GIPRCNT), where numbers from 0 - 100% represent growth inhibition, and numbers from -100% - 0 represent cell death. For example, a value of 40 represents 60% growth inhibition. A value of 0 means no net growth occurred over the course of the experiment. A value of -40 indicates 40% of cells at the beginning of the experiment died by the end of the experiment. A value of -100 means all cells are dead at the end of the experiment.
NCI-60 Human Tumor Cell Lines Screen was performed using the standard one-dose NCI protocol, which is described in more detail at https://dtp.cancer.gov/discovery_development/nci-60/default.htm.
Compounds with GIPRCNT values below 10 were considered active. Activity score was based on GIPRCNT using the following formula: […]
Score is 0 for GIPRCNT values of 100 or above, 50 for GIPRCNT values of 0, and 100 for GIPRCNT values of -100.

SMILES	growth
O=C(Nc1ccc(NS(=O)(=O)c2ccc(F)cc2)cc1)C12CC3CC(CC(C3)C1)C2	96.5% (inactive)
Nc1cccc(C(=O)Nc2ccc3c(O)c(N=Nc4ccc(N=Nc5ccc(S(=O)(=O)O)cc5)cc4)c(S(=O)(=O)O)cc3c2)c1	113% (inactive)
CCN1CC(CCN2CCOCC2)C(C(c2ccccc2)c2ccccc2)C1=O (stereo not given)	102% (inactive)
O=C(NC[C@H](O)CO)c1ccncc1Nc1ccc(I)cc1F	103% (inactive)
Clc1ccc2c(c1)N(CCCN1CCCC1)c1ccccc1S2	16.4% (inactive)
Nc1cc2c(cc1Br)-c1c(C(=O)O)cccc1C2O (stereo not given)	74.6% (inactive)
Cc1ccc(NC(=O)Cn2cc(CN3CCN(c4ccnc5cc(Cl)ccc45)CC3)nn2)cc1	88.1% (inactive)
CCS(=O)(=O)OCCCl	94.9% (inactive)
C=CC[Se]C(=O)Cc1c(C)n(C(=O)c2ccc(Cl)cc2)c2ccc(OC)cc12	-37.5% (active)
CCN(Cc1ccc(CN(CC)C(=O)C(Cl)(Cl)Cl)cc1)C(=O)C(Cl)(Cl)Cl	62.5% (inactive)
c1ccc(-c2cccc(-c3ccccn3)n2)nc1	-15.6% (active)
CN(C)C(=S)N=Nc1c(O)[nH]c2ccccc12	-2.36% (active)
O=C(CN1C(=O)S/C(=C\c2ccccc2)C1=O)Nc1ncc(Cc2ccccc2Cl)s1	115% (inactive)
CC(C)N=C(N/C(N)=N/c1nc2ccccc2s1)NC(C)C	66.4% (inactive)
Cn1c(=O)c2c(nc(Nc3cc(=O)[nH]c(=O)[nH]3)n2Cc2ccccc2)n(C)c1=O	84.7% (inactive)
COc1cc(N=Nc2cc(Cc3ccc(N(C)C)cc3)c(N)cc2N(C)C)c2ncccc2c1	-54.8% (active)
Cn1c2ccccc2c2nn(Cc3ccccc3)c(=O)nc21	106% (inactive)
CN(C)CCCNc1c2ccc(Cl)cc2nc2c1oc1ccccc12	-49.6% (active)
CCc1cc(O)ccc1Nc1cc(-c2ccc(-n3cccn3)cc2)[nH]n1	58.8% (inactive)
CCCCCCCCCCCCCCCCCCNC(=O)[C@H]1CSC(c2cccs2)N1 (stereo not given in full)	60.8% (inactive)

SMILES	growth
CCCn1c(=O)c2c(nc(-c3cccc(OCCCCl)c3)n2C)n(CCC)c1=O	23.6% (inactive)
O=C(/C=C/c1ccc(Cl)nc1)c1ccc(Cl)cc1Cl	91.5% (inactive)
CCCN(CCC)C(=O)[C@H](CC)[C@@H]1CC[C@@H](C)[C@@H]([C@H](C)[C@@H](O)[C@@H](C)C(=O)[C@H](CC)C2O[C@]3(C=C[C@@H](O)[C@]4(CC[C@@](C)([C@H]5CC[C@](O)(CC)[C@H](C)O5)O4)O3)[C@H](C)C[C@@H]2C)O1 (stereo not given in full)	-24.6% (active)
COc1ccc(Cn2nc(-c3ccccc3)c3c2CCc2cnoc2-3)cc1	43.1% (inactive)
COc1ccc(NC2=C(Cl)C(=O)C(C)=C(C)C2=O)cc1OC	-38.8% (active)
CC(C)(C)OC(=O)N1CCc2c(sc3ncnc(N/N=C/c4cccc(Br)c4)c23)C1	52.2% (inactive)
CN1CCN(c2ccc(Nc3c4ccccc4nc4ccccc34)cc2)CC1	102% (inactive)
Cc1nc(Nc2nc3ccccc3o2)nc(-c2cccc([N+](=O)[O-])c2)c1C(=O)Nc1ccc(F)c(Cl)c1	-2.01% (active)
CN1CCN(CCCCCN=c2cc3c(=O)n(CCCCCN4CCN(C)CC4)c(=O)c4c(NCCCCCN5CCN(C)CC5)cc5c(O)n(CCCCCN6CCN(C)CC6)c(=O)c2c5c4-3)CC1	-50.8% (active)
CCCCOc1nc2ccc(OC)cc2cc1-c1cc(-c2ccc(Cl)cc2)nc(-c2ccc(Cl)cc2)c1	95.2% (inactive)
C=CCC(=O)N[C@H](/C=C/C(=O)O)Cc1ccc(-c2cc(Cl)cc(Cl)c2)cc1	101% (inactive)
COc1ccc(/C(Cl)=N/N=C(\Cl)c2cc(OC)c(OC)c(OC)c2)cc1OC(C)=O	95.5% (inactive)
NC1=NC(c2ccccc2)N=C(Nc2ccccc2)N1 (stereo not given)	9.95% (active)
CCC(=O)N1C/C(=C/c2ccc(Cl)cc2)C(=O)/C(=C/c2ccc(Cl)cc2)C1	-84.5% (active)
COc1cc(-c2n/c(=C\c3c(O)[nH]c4cc(Cl)ccc34)cc3c2=Nc2ccccc2-3)cc(OC)c1OC	73.7% (inactive)
CCN(CC)CCC(=O)c1cccc2ccccc12	84.5% (inactive)
COC12C=C/C(=C(/C(=O)OCc3csc(SC)n3)C(=O)CCCCCCCCC3(OC)C=C/C(=C(/C(=O)OCc4cnc(SC)s4)C(=O)CCCCCCCC1)O3)O2 (stereo not given)	29.5% (inactive)
O=C(N/N=C/c1cc([N+](=O)[O-])ccc1O)c1cccc2ccccc12	-8.62% (active)
COc1cc2ncnc(Oc3ccc(NC(=O)Nc4ccc(CN5CCOCC5)c(C(F)(F)F)c4)c4ccccc34)c2cc1OC	-12.3% (active)
O=C(O)c1cccc([N+](=O)[O-])c1	109% (inactive)

Source: PubChem BioAssay (NCI)
